# Experimental data published in PubChem BioAssay (NCI).
# This is part of a sample that, as a whole, favours compounds with a hit. Of some 83,000 tested, about 20% had one in any assay.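 Plates (96-well) were seeded with cells, treated with compound at one concentration, and incubated for 48 hours before percent growth was determined.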 Values without a mark were called inactive. Active and inactive are the calls of the source. Rule for the calls: active = growth percent below 10; inactive = the rest.
# Tests used:
# Assay in all cases: NCI-60 one-dose screen, 48 h (100 = growth as untreated, 0 = no growth, -100 = all killed)
# Settings in all cases: 10 µM unless noted
# [1] = system: HCT-15 colon
# [2] = system: HT29 colon
# [3] = system: SNB-75 CNS
# [4] = system: SNB-19 CNS
# [5] = system: U251 CNS
# [6] = system: PC-3 prostate
# [7] = system: SK-MEL-5 melanoma
# [8] = system: UACC-62 melanoma
# [9] = system: LOX IMVI melanoma
# [10] = system: SK-MEL-28 melanoma
SMILES,growth [1],growth [2],growth [3],growth [4],growth [5],growth [6],growth [7],growth [8],growth [9],growth [10]
FC(F)c1nc2ccccc2n1-c1nc(N2CCOCC2)nc(N2CCOCC2)n1,9.28% (active),2.81% (active),-48% (active),10.5%,4.05% (active),7.59% (active),-41.8% (active),-50% (active),-17.9% (active),-31% (active)
O=C(Nc1nc2cccc(-c3ccc(CN4CCS(=O)(=O)CC4)cc3)n2n1)C1CC1,94.7%,65.4%,90.3%,48%,65.3%,76.9%,74.6%,87.6%,60.4%,90.2%
COc1cc2c(cc1OCCCN1Cc3ccc(OCCCCC(=O)N4CCC(CCN5CCCC5)CC4)cc3C1)N=C(N)C21CCCC1,102%,9.48% (active),60.3%,103%,79.2%,79.9%,55.3%,106%,64%,97.9%
O=c1[nH]c(N2CCOCC2)nc2scc(-c3ccccc3)c12,99%,86.8%,84.3%,106%,69.5%,94.6%,98.7%,99.2%,100%,110%
CC(C)(C)CC(C)(C)Nc1c(-c2c(O)c3ccccc3oc2=O)nc2c(Cl)cc(C(F)(F)F)cn12,107%,105%,85.7%,101%,101%,79.6%,97.8%,93.4%,98.1%,113%
[2H]C1([2H])[C@H](C)O[C@H](C)C([2H])([2H])N1c1ccc(NC(=O)c2cccc(-c3ccc(OC(F)(F)F)cc3)c2C)cn1,84.2%,61.2%,72.1%,65.7%,65.3%,62.1%,53.9%,52.8%,68.4%,89.2%
CC(C)(C)c1ccc(Cn2cc(CSc3nc4ccccc4s3)nn2)cc1,99.7%,99.6%,94%,89.8%,93.3%,96.1%,106%,88.4%,103%,96.4%
COc1cc(CCc2cc(NC(=O)c3ccc(N4C[C@@H](C)N[C@@H](C)C4)cc3)n[nH]2)cc(OC)c1,53.5%,4.25% (active),6.83% (active),83.4%,45.2%,47.2%,17.3%,45.4%,-30.9% (active),35.7%
Cn1cnc(-c2cc3nccc(Oc4ccc(NC(=S)NC(=O)Cc5ccccc5)cc4F)c3s2)c1,85.3%,62.6%,78.6%,96.6%,79.7%,81.3%,76.7%,93.8%,94.5%,98.3%
COc1cc(C2CC(c3ccc(Cl)cc3)=NN2c2ccc(Cl)cc2)cc(OC)c1OC (stereo not given),91.2%,94.7%,58.7%,88.1%,85.1%,64.1%,97.9%,77%,99.8%,96.1%
COc1cccc2cc(-c3nc(C4CCC(C(=O)O)CC4)n4ncnc(N)c34)[nH]c12 (stereo not given),16.4%,14.3%,-43.1% (active),15.7%,9.1% (active),13.3%,-28.7% (active),-32.2% (active),-4.84% (active),-9.6% (active)
O=C(Nc1ccc(-c2ccnc(Nc3ccc(N4CCOCC4)cc3)n2)cc1)[C@@H]1CCCN1,23.3%,18.6%,-1.55% (active),83.4%,51.4%,61.2%,49.2%,68.5%,30.4%,54.5%
COc1ccc(C2CC(=O)c3c(O)c(OC)c(OC)c(OC)c3O2)c(O)c1 (stereo not given),10.3%,65.3%,38.1%,35.6%,24.3%,29%,20%,37%,44.2%,61.2%
N#CC[C@H](C1CCCC1)n1cc(-c2ncnc3[nH]ccc23)cn1,89.7%,62.9%,33.8%,90.7%,63.9%,59%,84.8%,82%,55.3%,79.9%
COc1cc(F)c(F)c(Nc2ccc(I)cc2F)c1NS(=O)(=O)C1(C[C@H](O)CO)CC1,26.9%,5.42% (active),41%,43%,35.6%,48.9%,19.1%,-3.18% (active),11.9%,3.06% (active)
CN1CCN(c2nc(NCCNc3ccnc4cc(Cl)ccc34)c3ccccc3n2)CC1,16.1%,0.651% (active),74.7%,34.8%,9.01% (active),30.4%,-97.5% (active),-55.1% (active),-56% (active),-58.5% (active)
CC(C)(O)CC(=O)NCCn1ccc2ncnc(Nc3ccc(Oc4cccc(C(F)(F)F)c4)c(Cl)c3)c21,12.2%,-24.2% (active),29.3%,18.7%,9.09% (active),1.54% (active),-19.9% (active),-7.61% (active),6.23% (active),-0.504% (active)
c1cc(OCCN2CCCCC2)cc(-c2n[nH]c3ccc(-c4ncn[nH]4)cc23)c1,79.7%,21%,46.1%,86.2%,84%,86.9%,43.4%,31.9%,30.8%,46.5%
C=C1[C@@H](O)C[C@H]2C(C)(C)C[C@H](Cl)C[C@]2(C)[C@H]1C[C@H](O)[C@H]1CC(=O)NC1=O,-13.7% (active),-23.6% (active),-37.2% (active),-20.7% (active),-16.8% (active),-19% (active),-70.1% (active),-72.4% (active),-71.9% (active),-26.1% (active)
Cc1ccc(NC(=O)c2ccc(CN3CC[C@H](N(C)C)C3)c(C(F)(F)F)c2)cc1Nc1nccc(-c2cncnc2)n1,8.37% (active),-47.3% (active),-85.9% (active),19.6%,-36% (active),10.9%,-96.6% (active),-63.5% (active),-72.7% (active),-77.8% (active)
CNC(=O)c1cc(Oc2cccc3nc(Nc4ccc(Oc5ccccc5)cc4)ccc23)ccn1,54.7%,62.5%,67.8%,92%,65.6%,35.4%,36.3%,62.6%,83%,77.4%
C[C@@H]1COCCN1c1cc(C2([S@](C)(=N)=O)CC2)nc(-c2ccnc3[nH]ccc23)n1,31.7%,13.4%,31.1%,28%,32.2%,50.7%,21.4%,23.7%,2.37% (active),70.7%
CNC(=O)c1cc(Oc2ccc(NC(=O)Nc3ccc(Cl)c(C(F)(F)F)c3)c(F)c2)ccn1,-18.1% (active),-35.2% (active),-68.8% (active),3.52% (active),-44.4% (active),3.89% (active),-95.9% (active),-41.9% (active),-89% (active),-53.7% (active)
CO[C@H]1C[C@@H]2CC[C@@H](C)[C@@](O)(O2)C(=O)C(=O)N2CCCC[C@H]2C(=O)O[C@H]([C@H](C)C[C@@H]2CC[C@@H](OP(C)(C)=O)[C@H](OC)C2)CC(=O)[C@H](C)/C=C(\C)[C@@H](O)[C@@H](OC)C(=O)[C@H](C)C[C@H](C)\C=C/C=C/C=C/1C,47.6%,40.3%,17.6%,53%,40.4%,42.2%,51.6%,39.5%,42.7%,54.4%
CC(C)(C)c1cnc(CSc2cnc(NC(=O)C3CCNCC3)s2)o1,22.8%,-9.89% (active),-39.5% (active),12.4%,2.2% (active),0.914% (active),-47.2% (active),-49.7% (active),6.56% (active),-12.8% (active)
O=C(CNc1nc2ccccc2s1)Nc1ccc(-c2nc3ccccc3s2)cc1,105%,109%,99%,100%,89.1%,95%,103%,94.6%,75.8%,113%
